The full ranking holds about 16,000 sequences; the median of “rpm ratio (pull-down/input)” is about 0.5, and the highest 2% start at about 5.5. The full list was thinned out, with the highest values kept by preference.

The target of this assay is T1, MBP-FoxP3dN (Mus musculus, UniProt Q99JB6 188-423).
T1 sequence: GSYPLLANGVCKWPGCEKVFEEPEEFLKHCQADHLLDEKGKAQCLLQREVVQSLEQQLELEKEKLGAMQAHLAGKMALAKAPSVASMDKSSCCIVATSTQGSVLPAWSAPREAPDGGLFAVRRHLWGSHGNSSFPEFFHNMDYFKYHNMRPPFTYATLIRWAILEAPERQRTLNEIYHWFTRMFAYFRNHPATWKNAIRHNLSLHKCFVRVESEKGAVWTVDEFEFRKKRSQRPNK
Kind of assay: PD-seq (MBP pull-down with sequencing); 20 mM Tris-HCl pH 7.5, 100 mM NaCl, 1.5 mM MgCl2, 0.4 uM protein, 0.1 uM dsDNA library, 30 min, room temperature, amylose pull-down; high values mean tight binding. The note with it: protein: recombinant; tags: His6-MBP; chain copies: 2; dsDNA, one strand shown. The method in brief: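 Binding is given as reads-per-million enrichment, pull-down over input, with replicates pooled. The bait was an N-terminus-lacking mouse FoxP3 or FoxP1 fragment with a His6-MBP tag, expressed in E. coli and used at 0.4 µM with 0.1 µM Klenow-filled degenerate double-stranded DNA library for 30 min at room temperature in Tris pH 7.5 buffer with NaCl and MgCl2. Amylose resin pull-down with three washes was followed by proteinase K release, PCR barcoding and Illumina sequencing.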
As for “GATGATTGTTCTCCCAGCTGATGAATTTCTGGTGTCGAGTAAACAAATTTTCCTAATCTTTCTGTTCAAGCGCCATCTAC”, the binding signal is 0.353 RPM ratio (pull-down/input). For “GATGATTGTTCTCCCAGCTGATGAATTCCGAACTTCGAGTAAACAAATTTTCCTAATCTTTCTGTTCAAGCGCCATCTAC”, the binding signal is 0.253 RPM ratio (pull-down/input). Next, “GATGATTGTTCTCCCAGCTGATGAATTGCAGCCTTCGAGTAAACAAATTTTCCTAATCTTTCTGTTCAAGCGCCATCTAC”: 2.83 RPM ratio (pull-down/input). Next, “GATGATTGTTCTCCCAGCTGATGAATTGTTTGTATCGAGTAAACAAATTTTCCTAATCTTTCTGTTCAAGCGCCATCTAC”: 7.73 RPM ratio (pull-down/input); “GATGATTGTTCTCCCAGCTGATGAATTGGTGCATTCGAGTAAACAAATTTTCCTAATCTTTCTGTTCAAGCGCCATCTAC”: 6.97 RPM ratio (pull-down/input); “GATGATTGTTCTCCCAGCTGATGAATTAACATAATCGAGTAAACAAATTTTCCTAATCTTTCTGTTCAAGCGCCATCTAC”: 0.409 RPM ratio (pull-down/input).

For “GATGATTGTTCTCCCAGCTGATGAATTTGCCCATTCGAGTAAACAAATTTTCCTAATCTTTCTGTTCAAGCGCCATCTAC”, the binding signal is 0.615 RPM ratio (pull-down/input). Next, “GATGATTGTTCTCCCAGCTGATGAATTTAAACATTCGAGTAAACAAATTTTCCTAATCTTTCTGTTCAAGCGCCATCTAC”: 0.704 RPM ratio (pull-down/input). Consider “GATGATTGTTCTCCCAGCTGATGAATTTTGCGTATCGAGTAAACAAATTTTCCTAATCTTTCTGTTCAAGCGCCATCTAC”, for which the binding signal is 3.74 RPM ratio (pull-down/input). On to “GATGATTGTTCTCCCAGCTGATGAATTTCTCCACTCGAGTAAACAAATTTTCCTAATCTTTCTGTTCAAGCGCCATCTAC”, for which the binding signal is 0.272 RPM ratio (pull-down/input). With “GATGATTGTTCTCCCAGCTGATGAATTTTTGTATTCGAGTAAACAAATTTTCCTAATCTTTCTGTTCAAGCGCCATCTAC”, the binding signal was 2.57 RPM ratio (pull-down/input). On to “GATGATTGTTCTCCCAGCTGATGAATTTCGCGAGTCGAGTAAACAAATTTTCCTAATCTTTCTGTTCAAGCGCCATCTAC”, for which the binding signal was 0.675 RPM ratio (pull-down/input).

As to “GATGATTGTTCTCCCAGCTGATGAATTGTACCCATCGAGTAAACAAATTTTCCTAATCTTTCTGTTCAAGCGCCATCTAC”, the binding signal was 0.472 RPM ratio (pull-down/input). For “GATGATTGTTCTCCCAGCTGATGAATTACTTCACTCGAGTAAACAAATTTTCCTAATCTTTCTGTTCAAGCGCCATCTAC”, the binding signal is 0.319 RPM ratio (pull-down/input). Take “GATGATTGTTCTCCCAGCTGATGAATTTTGCATGTCGAGTAAACAAATTTTCCTAATCTTTCTGTTCAAGCGCCATCTAC”: the binding signal is 6.69 RPM ratio (pull-down/input).

As for “GATGATTGTTCTCCCAGCTGATGAATTATTGCAGTCGAGTAAACAAATTTTCCTAATCTTTCTGTTCAAGCGCCATCTAC”, the binding signal was 1.18 RPM ratio (pull-down/input). On to “GATGATTGTTCTCCCAGCTGATGAATTTACAGGATCGAGTAAACAAATTTTCCTAATCTTTCTGTTCAAGCGCCATCTAC”, for which the binding signal was 0.329 RPM ratio (pull-down/input). For “GATGATTGTTCTCCCAGCTGATGAATTATTGCATTCGAGTAAACAAATTTTCCTAATCTTTCTGTTCAAGCGCCATCTAC” the value was 7.31 RPM ratio (pull-down/input); for “GATGATTGTTCTCCCAGCTGATGAATTGTGCTGTTCGAGTAAACAAATTTTCCTAATCTTTCTGTTCAAGCGCCATCTAC”, 3.6 RPM ratio (pull-down/input). Next, “GATGATTGTTCTCCCAGCTGATGAATTTGCGCATTCGAGTAAACAAATTTTCCTAATCTTTCTGTTCAAGCGCCATCTAC”: 7.07 RPM ratio (pull-down/input); “GATGATTGTTCTCCCAGCTGATGAATTCTAATCATCGAGTAAACAAATTTTCCTAATCTTTCTGTTCAAGCGCCATCTAC”: 0.567 RPM ratio (pull-down/input); “GATGATTGTTCTCCCAGCTGATGAATTGTGTTTCTCGAGTAAACAAATTTTCCTAATCTTTCTGTTCAAGCGCCATCTAC”: 4.32 RPM ratio (pull-down/input). Next, “GATGATTGTTCTCCCAGCTGATGAATTCTTGTGTTCGAGTAAACAAATTTTCCTAATCTTTCTGTTCAAGCGCCATCTAC”: 0.821 RPM ratio (pull-down/input). As for “GATGATTGTTCTCCCAGCTGATGAATTGTAGTAATCGAGTAAACAAATTTTCCTAATCTTTCTGTTCAAGCGCCATCTAC”, the binding signal is 1.03 RPM ratio (pull-down/input). Turning to “GATGATTGTTCTCCCAGCTGATGAATTTTTTTAGTCGAGTAAACAAATTTTCCTAATCTTTCTGTTCAAGCGCCATCTAC”, the binding signal is 0.273 RPM ratio (pull-down/input). Regarding “GATGATTGTTCTCCCAGCTGATGAATTCGTCACGTCGAGTAAACAAATTTTCCTAATCTTTCTGTTCAAGCGCCATCTAC”, the binding signal is 1.77 RPM ratio (pull-down/input).

Turning to “GATGATTGTTCTCCCAGCTGATGAATTCAGCCACTCGAGTAAACAAATTTTCCTAATCTTTCTGTTCAAGCGCCATCTAC”, the binding signal is 5.07 RPM ratio (pull-down/input). Turning to “GATGATTGTTCTCCCAGCTGATGAATTTCGTCCCTCGAGTAAACAAATTTTCCTAATCTTTCTGTTCAAGCGCCATCTAC”, the binding signal is 0.799 RPM ratio (pull-down/input). “GATGATTGTTCTCCCAGCTGATGAATTCTTTAGTTCGAGTAAACAAATTTTCCTAATCTTTCTGTTCAAGCGCCATCTAC”: the binding signal was 0.297 RPM ratio (pull-down/input).

As to “GATGATTGTTCTCCCAGCTGATGAATTTCGTGAATCGAGTAAACAAATTTTCCTAATCTTTCTGTTCAAGCGCCATCTAC”, the binding signal is 0.281 RPM ratio (pull-down/input). For “GATGATTGTTCTCCCAGCTGATGAATTATTAGCGTCGAGTAAACAAATTTTCCTAATCTTTCTGTTCAAGCGCCATCTAC” the value was 0.786 RPM ratio (pull-down/input). Consider “GATGATTGTTCTCCCAGCTGATGAATTCCTAACTTCGAGTAAACAAATTTTCCTAATCTTTCTGTTCAAGCGCCATCTAC”, for which the binding signal was 0.231 RPM ratio (pull-down/input). Turning to “GATGATTGTTCTCCCAGCTGATGAATTGTGCATTTCGAGTAAACAAATTTTCCTAATCTTTCTGTTCAAGCGCCATCTAC”, the binding signal is 7.44 RPM ratio (pull-down/input). With “GATGATTGTTCTCCCAGCTGATGAATTCCCTGTTTCGAGTAAACAAATTTTCCTAATCTTTCTGTTCAAGCGCCATCTAC”, the binding signal is 0.346 RPM ratio (pull-down/input).

“GATGATTGTTCTCCCAGCTGATGAATTCTGCGGCTCGAGTAAACAAATTTTCCTAATCTTTCTGTTCAAGCGCCATCTAC”: the binding signal was 1.01 RPM ratio (pull-down/input). For the sequence “GATGATTGTTCTCCCAGCTGATGAATTTTAGTTATCGAGTAAACAAATTTTCCTAATCTTTCTGTTCAAGCGCCATCTAC”, the binding signal is 1.33 RPM ratio (pull-down/input). Next, “GATGATTGTTCTCCCAGCTGATGAATTCTGGAATTCGAGTAAACAAATTTTCCTAATCTTTCTGTTCAAGCGCCATCTAC”: 0.579 RPM ratio (pull-down/input). “GATGATTGTTCTCCCAGCTGATGAATTCGTCGTCTCGAGTAAACAAATTTTCCTAATCTTTCTGTTCAAGCGCCATCTAC”: the binding signal was 1.31 RPM ratio (pull-down/input). Next, “GATGATTGTTCTCCCAGCTGATGAATTGTCAGAGTCGAGTAAACAAATTTTCCTAATCTTTCTGTTCAAGCGCCATCTAC”: 0.234 RPM ratio (pull-down/input); “GATGATTGTTCTCCCAGCTGATGAATTCTTAGCCTCGAGTAAACAAATTTTCCTAATCTTTCTGTTCAAGCGCCATCTAC”: 0.373 RPM ratio (pull-down/input).

The values above are taken from article PMC12820563, “FoxP3 forms a head-to-head dimer in vivo and stabilizes its multimerization on adjacent microsatellites”.
